From the supplement of paper PMC6555819

What was measured:
Test in all cases: PBM binding z-score (relative to random genomic background probes); higher = stronger binding; sequences stand for … in GC…GCGATTGACAGCGTAGAATGAAGG
[1] = test system: FXR:RXRa (NR concentration 270 nM, RXRa partner concentration 90 nM)
Procedure, shortened: (§1)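 On custom Agilent 4×180K arrays, double-stranded probes with 34-nt variable regions carried direct-repeat seeds, single-nucleotide variants, half-site ablations or random human genomic background. Ligand-free nuclear receptor dimers were applied for 1 h, and binding was read with antibodies against each partner (one per run). Binding z-scores come from regression-normalized fluorescence, with the random background probes as reference.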

[2] = test system: LXRa:RXRa (NR concentration 270 nM, RXRa partner concentration 90 nM)
Procedure, shortened: as §1

[3] = test system: LXRa homodimer (NR concentration 270 nM)
Procedure, shortened: as §1

[4] = test system: LXRb:RXRa (NR concentration 270 nM, RXRa partner concentration 90 nM)
Procedure, shortened: as §1

[5] = test system: LXRb homodimer (NR concentration 270 nM)
Procedure, shortened: as §1

[6] = test system: PPARa:RXRa (NR concentration 270 nM, RXRa partner concentration 90 nM)
Procedure, shortened: as §1

[7] = test system: PPARg:RXRa (NR concentration 180 nM, RXRa partner concentration 90 nM)
Procedure, shortened: as §1

[8] = test system: PPARg:RXRa 270nM:90nM, anti-RXR (NR concentration 270 nM, RXRa partner concentration 90 nM)
Procedure, shortened: as §1

[9] = test system: PPARg:RXRa 30nM:10nM, anti-RXR (NR concentration 30 nM, RXRa partner concentration 10 nM)
Procedure, shortened: as §1

[10] = test system: PPARg:RXRa 90nM:30nM, anti-RXR (NR concentration 90 nM, RXRa partner concentration 30 nM)
Procedure, shortened: as §1

[11] = test system: PPARg:RXRa DBDmut IVT, anti-RXR (DBD mutation: RXRa K156A/R161A, NR concentration 270 nM, RXRa partner concentration 90 nM)
Procedure, shortened: as §1

[12] = test system: PPARg:RXRa IVT, anti-PPARg (NR concentration 270 nM, RXRa partner concentration 90 nM)
Procedure, shortened: as §1

[13] = test system: PPARg DBDmut:RXRa IVT, anti-PPARg (DBD mutation: PPARg1 K132A/R137A, NR concentration 270 nM, RXRa partner concentration 90 nM)
Procedure, shortened: as §1

[14] = test system: PPARg DBDmut IVT, anti-PPARg (DBD mutation: PPARg1 K132A/R137A, NR concentration 270 nM)
Procedure, shortened: as §1

[15] = test system: PPARg homodimer (NR concentration 180 nM)
Procedure, shortened: as §1

[16] = test system: PXR:RXRa (NR concentration 270 nM, RXRa partner concentration 90 nM)
Procedure, shortened: as §1

[17] = test system: PXR homodimer (NR concentration 270 nM)
Procedure, shortened: as §1

[18] = test system: RARa:RXR (NR concentration 270 nM, RXRa partner concentration 90 nM)
Procedure, shortened: as §1

[19] = test system: RARa homodimer (NR concentration 270 nM)
Procedure, shortened: as §1

[20] = test system: RARb:RXRa (NR concentration 270 nM, RXRa partner concentration 90 nM)
Procedure, shortened: as §1

Sequence | PBM binding z-score [1] | PBM binding z-score [2] | PBM binding z-score [3] | PBM binding z-score [4] | PBM binding z-score [5] | PBM binding z-score [6] | PBM binding z-score [7] | PBM binding z-score [8] | PBM binding z-score [9] | PBM binding z-score [10] | PBM binding z-score [11] | PBM binding z-score [12] | PBM binding z-score [13] | PBM binding z-score [14] | PBM binding z-score [15] | PBM binding z-score [16] | PBM binding z-score [17] | PBM binding z-score [18] | PBM binding z-score [19] | PBM binding z-score [20]
CCTTACGGGTCAAGGTTATAGAACGGGTGGTACG | 5.4 | 3.68 | 0.401 | 3 | -0.0236 | 5.1 | 4.04 | 4.67 | 1.87 | 3.53 | 1.6 | 3.22 | -0.135 | -0.211 | 1.83 | 3.27 | 0.223 | 4.16 | 1 | 4.13
AGAACGAGGGCACGCCGAGTTGATAGCAGAGTAG | 0.906 | 0.551 | -0.503 | 0.0965 | -0.66 | 2.36 | 2.1 | 1.92 | 0.0797 | 0.871 | 3.84 | 4.08 | 0.68 | -0.645 | 0.0729 | 1.38 | 0.119 | 0.82 | -0.438 | 2.57
TCATATAGGTAAACAGGTGAAATTCCGTAAGTTA | 1.25 | 1 | 0.35 | 1.2 | -0.0512 | 2.32 | 2.75 | 3.22 | 4.19 | 3.8 | 4.59 | 4.41 | 1.27 | 1.49 | 1.3 | 1.03 | 0.625 | 1.67 | 2.19 | 0.689
ATCTCTGGGTAACAAGTTCAGTGAAAGAGAGGAC | 0.503 | 0.668 | 0.353 | 0.819 | 0.98 | 1.7 | 1.62 | 1.83 | 0.953 | 1.5 | 2.93 | 2.94 | 0.76 | 0.979 | 1.27 | 1.87 | 1.92 | 0.922 | 1.24 | 1.75
ATCTCTAGGAAACCAAGTTCAGTGAATGCCGAAC | 0.256 | 0.434 | 0.599 | 0.317 | 0.4 | 0.151 | -0.0218 | 0.0648 | 0.0428 | 0.082 | -0.471 | 0.0982 | 0.852 | 0.501 | 0.854 | 1.17 | 1.48 | 0.595 | 1.12 | 0.938
TCAGACAGGTGAGGGTAACTCAGGTACGCAGTCG | 0.261 | 1.36 | -0.144 | 0.561 | -0.273 | 0.983 | 0.558 | 1.46 | 3.02 | 2.23 | 2.09 | 1.08 | 0.134 | -0.531 | 0.237 | 0.408 | -0.0185 | 0.722 | -0.208 | 1.02
TAGCCTAGGTCCTTGGGCCAGTATAGTACGCATC | -1.55 | -1.18 | -1.24 | -1.1 | -1.16 | -1.2 | -0.0575 | -0.847 | -0.771 | -0.944 | -1 | -0.913 | -2.61 | -1.34 | -2.22 | -1.19 | -1.2 | -1.44 | -2.43 | -0.495
ACTATTAGTTGAGACGAGGGCAACGGATAGGTTG | 0.259 | 0.127 | -0.147 | 0.0625 | 0.209 | 0.0596 | 0.652 | -0.1 | -0.0194 | -0.207 | -0.0332 | 0.424 | 0.418 | 0.955 | 0.155 | 1.32 | 0.265 | 1.26 | 0.262 | 0.843
CCGACTAGGTTATGGGGCATTCAGGCAACGGTGA | 0.258 | 0.306 | 0.00117 | 0.464 | -0.646 | 1.81 | 3.22 | 4.17 | 1.77 | 3.95 | 3.02 | 3.3 | -0.895 | -0.581 | 1.05 | -0.0889 | -0.0769 | 0.303 | -0.167 | 0.869
ACAATTAGTTGAGACGAGGGCAACCGATAGGTTG | 0.779 | 0.374 | 0.178 | 0.228 | -0.183 | 0.503 | 0.794 | 0.375 | 0.274 | 0.45 | -0.0279 | 0.475 | 0.916 | 0.299 | 0.566 | 1.37 | 0.711 | 1.13 | 0.878 | 1.14
ACAGACCGGTGATGAAGGTAACTCAGGCTATCAT | -0.208 | -0.192 | -0.177 | -0.283 | -0.429 | -0.318 | 0.549 | 0.0547 | -0.0977 | -0.129 | -0.264 | -0.316 | 0.0593 | 0.0893 | -0.0191 | -0.348 | -0.142 | -0.0159 | 0.27 | -0.139
TGAATGAGGATAAAGATCAGGGAACGTGGCGTCG | 0.0362 | -0.419 | -0.157 | -0.514 | -0.0964 | 1.03 | 1.87 | 3.78 | 2.17 | 3.5 | -0.598 | 0.0508 | -0.331 | -0.373 | -0.144 | -0.614 | -0.0385 | -0.537 | -0.101 | -0.238
CCGACTGGGGCAAGGTTCCCATAACGCACAGCCA | -0.116 | -0.36 | -0.312 | -0.226 | -1.24 | 1.17 | 3.1 | 3.89 | 2.1 | 3.38 | 2.36 | 3.12 | -0.684 | -0.962 | 0.192 | -0.613 | -0.376 | -0.115 | -0.502 | 0.825
